In PubChem BioAssay (Tox21):
Unmarked numbers belong to inactive results. Inconclusive results are not listed. Entries that show only a call come without a potency. Activity calls are given as the source filed them. Unless noted, the call rests on the fitted dose curve; in most records, active means well fitted curve in the direction sought with a large enough effect in the repeat runs; inconclusive means weak or mixed curves; inactive means no such curve, though single readings can be large; an effect the other way counts as inactive or inconclusive.

How the values were obtained:
[1] = qHTS assay to identify small molecule antagonists of the estrogen related receptor (ERR) signaling pathway from Tox21 library - cell viability counter screen (AID 1224834); further: nearly all actives have a fitted effect of over 30% in size
Outline: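 Seeded ERR cells were rested 6 h at 37 C/5% CO2 before compounds, positive and negative controls or DMSO were added. Incubation continued for 17.5 h, and viability was then quantified by CellTiter-Fluor fluorescence.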

[2] = target: Luciferin 4-monooxygenase (Photinus pyralis) (UniProt P08659); test: qHTS assay to identify small molecule inhibitors of firefly luciferase (AID 1224835); further: nearly all actives have a fitted effect of over 25% in size; further: potency means the concentration at half of the fitted maximal effect
Outline: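 Quantitative HTS format; KM concentrations of both substrates. Purified P. pyralis FLuc activity quantified from luminescence images.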

[3] = qHTS assay to identify small molecule agonists of the constitutive androstane receptor (CAR) signaling pathway - cell viability counter screen (AID 1224836); further: nearly all actives have a fitted effect of over 45% in size
Outline: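 HepG2 cells stably carrying hCAR and a CYP2B6-2.2kb reporter were plated 4 h, then given compounds at 15 concentrations plus PK11195 (final 0.75 uM). After 23 h at 37 C, viability was read by CellTiter-Fluor fluorescence.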

[4] = target: Nuclear receptor subfamily 1 group I member 3 (Homo sapiens) (UniProt Q14994); test: qHTS assay to identify small molecule antagonists of the constitutive androstane receptor (CAR) signaling pathway (AID 1224838); further: nearly all actives have a fitted effect of over 40% in size
Outline: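 Human hepatoma HepG2 cells expressing hCAR and a CYP2B6 promoter (2.2 kb) luciferase construct; compound titration (15 points) with 50 nM CITCO final, 24 h at 37 C/5% CO2; luminescence via ONE-Glo after 30 min at room temperature.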

[5] = target: Nuclear receptor subfamily 1 group I member 3 (Homo sapiens) (UniProt Q14994); test: qHTS assay to identify small molecule agonists of the constitutive androstane receptor (CAR) signaling pathway (AID 1224839); further: nearly all actives have a fitted effect of over 15% in size; further: potency means the concentration at half of the fitted maximal effect;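 on activation: HepG2 cells stably carrying human CAR and a CYP2B6 luciferase reporter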
Outline: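 HepG2 cells stably expressing hCAR and a CYP2B6-2.2kb luciferase reporter were treated with compounds at 15 concentrations plus 0.75 uM PK11195 (final) for 24 h at 37 C; luminescence was read after ONE-Glo addition.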

[6] = qHTS assay to identify small molecule antagonists of the estrogen related receptor signaling pathway with the pleiotropic PPARgamma coactivator (PGC) from Tox21 10K library - cell viability counter screen (AID 1224840; active means well fitted cell-killing curve with a large enough effect in the repeat runs, not every such curve was filed as active; further: nearly all actives have a fitted effect of over 40% in size)
Outline: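 Seeded PGC/ERR cells (2,000/well, 6 h, 37 C/5% CO2) get compound by pin tool; 17.5 h incubation at 37 C; CellTiter-Fluor added, 30 min, fluorescence measured.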

[7] = target: Thyrotropin receptor (Homo sapiens) (UniProt P16473); test: qHTS assay to identify small molecule agonists of the thyroid stimulating hormone receptor (TSHR) signaling pathway (AID 1224843; calls by dose curve; further: nearly all actives have a fitted effect of over 45% in size; further: potency means the concentration at half of the fitted maximal effect)
Outline: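 Using 15 concentrations per compound in triplicate, cAMP production was monitored in TSHR-HEK293 cells after 30 min compound incubation at RT; HTRF reagents followed, with fluorescence intensity recorded after 1 h.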

[8] = qHTS assay to identify small molecule agonists of the hypoxia (HIF-1) signaling pathway - cell viability counter screen (AID 1224844; calls by dose curve; further: nearly all actives have a fitted effect of over 50% in size)
Outline: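 HRE-bla ME-180; 0.5% dFBS; cpd 17 h, 37C, 5% CO2; CellTiter-Glo lum., 30 min RT, post-FRET read, same wells.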

[9] = qHTS assay to identify small molecule agonists of H2AX (AID 1224845; active means well fitted activation curve with a large enough effect in the signal ratio in the repeat runs, not every such curve was filed as active; the % refers to the signal ratio)
Outline: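 Wild-type CHO-K1 cells plated overnight, then exposed 3 hr at 37C to compounds at 15 concentrations (0.76% DMSO). Lysed, then HTRF anti-pH2AX(S139)-cryptate/anti-H2AX-d2 detection after 24 hr at room temperature; emissions 665 and 620 nm.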

[10] = qHTS assay to identify small molecule agonists of H2AX - cell viability counter screen (AID 1224847; calls by dose curve; further: top concentration of the series differs between compounds; nearly all actives have a fitted effect of over 30% in size)
Outline: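 Wild-type CHO-K1 cells (10% FBS medium) were plated overnight at 37C, exposed to compounds at 15 concentrations for 3 hr at 37C (0.76% DMSO final), and viability was read as CellTiter-Glo luminescence after 30 min at room temperature.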

[11] = qHTS RealTime-Glo MT Cell Viability Assay in HepG2 cells - 24 hour (AID 1224867); further: nearly all actives have a fitted effect of over 50% in size
Outline: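 HepG2 suspension premixed with RealTime-Glo reagents is plated at 600 cells per well and left 5 h at 37 C/5% CO2. Compounds in DMSO then go in, and bioluminescence reflecting viable cell number is recorded over 40 h.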

[12] = qHTS RealTime-Glo MT Cell Viability Assay in HEK293 cells - 32 hour (AID 1224868); further: top concentration of the series differs between compounds; nearly all actives have a fitted effect of over 50% in size
Outline: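 Reads taken at 0, 8, 16, 24, 32 and 40 h from the same wells. HEK293 cells (600/well) carried RealTime-Glo reagents from seeding, with compound added after a 5 h settle at 37 C.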

[13] = A CellTox Green Cytotoxicity Assay to monitor cytotoxicity in HEK293 cells - 0 hour (AID 1224869); further: nearly all actives have a fitted effect of over 50% in size
Outline: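 Tox21 screen in HEK293: membrane-impermeant cyanine dye fluoresces on binding dead-cell DNA; compound pinned 5 h post-seeding, plates held at 37 C, signal read repeatedly through 40 h.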

[14] = qHTS assay to identify small molecule antagonists of the constitutive androstane receptor (CAR) signaling pathway - cell viability counter screen (AID 1224837); further: nearly all actives have a fitted effect of over 45% in size
Outline: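 To flag cytotoxic false antagonists, HepG2 hCAR/CYP2B6-2.2kb cells were treated 23 hr with 15-concentration compound series and 50 nM CITCO at 37 C/5% CO2; CellTiter-Fluor fluorescence was the measured end point.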

[15] = qHTS assay to identify small molecule agonists of the hypoxia (HIF-1) signaling pathway (AID 1224846; active means well fitted activation curve with a large enough effect in the signal ratio in the repeat runs, not every such curve was filed as active; the % refers to the signal ratio)
Outline: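 Reporter induction in HRE-bla ME-180 cells is taken as agonism: cells sit 5 hrs after plating, receive compounds or DMSO only, incubate 17 hrs at 37C under 5% CO2, and are loaded with CCF4-AM for beta-lactamase FRET measurement.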

[16] = qHTS assay to identify small molecule antagonists of the estrogen related receptor signaling pathway with the pleiotropic PPARgamma coactivator (PGC) from Tox21 10K library (AID 1224841; call rule not given here)
Outline: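 Test chemicals dissolved in DMSO were applied to pre-incubated (6 h) PGC/ERR cells at 2,000 cells/well for an 18 h, 37 C treatment; reporter luminescence was then read using One-Glo.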

[17] = qHTS assay to identify small molecule agonists of the estrogen related receptor signaling pathway with the pleiotropic PPARgamma coactivator (PGC) from Tox21 10K library (AID 1224842); further: nearly all actives have a fitted effect of over 15% in size
Outline: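 PGC/ERR reporter cells (NTP line) were seeded 2,000 per well, rested 6 h at 37 C/5% CO2, then pin-dosed with compounds in DMSO for 18 h at 37 C; luciferase read by One-Glo luminescence after 30 min at room temperature.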

[18] = qHTS assay to identify small molecule antagonists of the estrogen related receptor (ERR) signaling pathway from Tox21 library (AID 1224848); further: nearly all actives have a fitted effect of over 50% in size
Outline: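 Tox21 10K compounds in DMSO tested for ERR pathway antagonism in NTP's ERR cell line; 18 h, 37 C exposure; ONE-Glo luminescence.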

[19] = qHTS assay to identify small molecule agonists of the estrogen related receptor (ERR) signaling pathway from Tox21 library (AID 1224849; calls by dose curve; further: nearly all actives have a fitted effect of over 15% in size); conditions: ERR reporter cell line, ONE-Glo luciferase, 18 h; at 92.4 µM (top of the series) unless noted
Outline: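 Tox21 compounds tested for ERR agonism in an NTP reporter cell line: 18 h treatment at 37 C, then ONE-Glo luminescence.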

Luciferin 4-monooxygenase (Photinus pyralis), sequence (P08659 whole entry, looked up): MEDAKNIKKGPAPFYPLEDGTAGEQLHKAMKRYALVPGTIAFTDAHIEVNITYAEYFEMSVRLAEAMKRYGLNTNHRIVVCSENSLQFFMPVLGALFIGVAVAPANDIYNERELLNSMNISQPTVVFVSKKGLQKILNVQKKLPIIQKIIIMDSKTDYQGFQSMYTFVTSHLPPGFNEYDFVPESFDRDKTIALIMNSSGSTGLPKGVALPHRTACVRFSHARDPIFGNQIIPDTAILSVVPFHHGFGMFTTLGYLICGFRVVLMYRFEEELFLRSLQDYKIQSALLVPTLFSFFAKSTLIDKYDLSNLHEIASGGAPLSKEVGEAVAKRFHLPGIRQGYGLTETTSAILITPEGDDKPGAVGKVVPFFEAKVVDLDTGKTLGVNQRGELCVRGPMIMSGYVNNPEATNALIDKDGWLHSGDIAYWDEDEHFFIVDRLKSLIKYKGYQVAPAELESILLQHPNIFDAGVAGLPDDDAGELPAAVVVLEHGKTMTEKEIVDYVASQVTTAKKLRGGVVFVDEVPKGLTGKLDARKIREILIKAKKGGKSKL
Nuclear receptor subfamily 1 group I member 3 (Homo sapiens), sequence (Q14994 whole entry, looked up): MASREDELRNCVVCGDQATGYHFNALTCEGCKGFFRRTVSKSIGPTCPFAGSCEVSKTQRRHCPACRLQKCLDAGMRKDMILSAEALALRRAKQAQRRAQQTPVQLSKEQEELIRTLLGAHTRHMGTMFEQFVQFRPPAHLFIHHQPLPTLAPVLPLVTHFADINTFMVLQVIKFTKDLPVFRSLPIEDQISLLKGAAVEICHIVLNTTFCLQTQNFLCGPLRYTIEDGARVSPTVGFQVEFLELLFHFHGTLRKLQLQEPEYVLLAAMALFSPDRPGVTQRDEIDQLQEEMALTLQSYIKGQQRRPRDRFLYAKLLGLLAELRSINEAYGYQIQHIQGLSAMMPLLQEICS
Thyrotropin receptor (Homo sapiens), sequence (P16473 whole entry, looked up): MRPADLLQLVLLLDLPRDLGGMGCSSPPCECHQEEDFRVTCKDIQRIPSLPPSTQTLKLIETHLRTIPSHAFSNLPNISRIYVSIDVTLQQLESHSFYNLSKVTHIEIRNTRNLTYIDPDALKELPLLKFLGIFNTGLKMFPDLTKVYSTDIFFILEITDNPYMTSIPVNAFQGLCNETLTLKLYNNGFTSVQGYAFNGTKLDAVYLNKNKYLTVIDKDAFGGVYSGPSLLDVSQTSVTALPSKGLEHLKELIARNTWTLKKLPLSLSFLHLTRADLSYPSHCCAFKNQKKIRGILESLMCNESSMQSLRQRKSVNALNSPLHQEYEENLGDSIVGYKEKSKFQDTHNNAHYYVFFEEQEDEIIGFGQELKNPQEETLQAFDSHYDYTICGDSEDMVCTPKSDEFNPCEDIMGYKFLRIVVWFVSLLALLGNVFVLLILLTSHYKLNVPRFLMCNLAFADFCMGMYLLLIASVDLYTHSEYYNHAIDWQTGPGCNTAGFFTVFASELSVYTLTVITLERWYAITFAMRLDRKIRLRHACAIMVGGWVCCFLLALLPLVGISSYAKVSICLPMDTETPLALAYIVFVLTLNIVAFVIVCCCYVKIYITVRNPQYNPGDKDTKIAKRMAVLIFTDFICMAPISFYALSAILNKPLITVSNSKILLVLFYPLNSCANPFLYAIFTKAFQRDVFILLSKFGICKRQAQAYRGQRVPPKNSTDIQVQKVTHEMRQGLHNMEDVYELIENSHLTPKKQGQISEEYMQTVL

CC(=O)NCCCCCC(=O)O
Potency [1]: inactive
Potency [2]: inactive
Potency [3]: inactive
outcome [4]: inactive
Potency [5]: inactive
outcome [6]: inactive
Potency [7]: inactive
outcome [8]: inactive
outcome [9]: inactive
Potency [10]: inactive
outcome [11]: inactive
Potency [12]: inactive
outcome [13]: inactive

Cc1cccc(OCC(O)CNC(C)(C)C)c1C (stereo not drawn)
Potency [1]: inactive
Potency [2]: inactive
Potency [3]: inactive
outcome [4]: inactive
Potency [5]: inactive
outcome [6]: inactive
Potency [7]: inactive
outcome [8]: inactive
outcome [9]: inactive
Potency [10]: inactive
outcome [11]: inactive
Potency [12]: inactive
outcome [13]: inactive

CC(=O)c1ccc2c(c1)Cc1ccccc1-2
Potency [1]: inactive
Potency [2]: 25.2 µM (active)
Potency [3]: inactive
Potency [14]: inactive
Potency [5]: 54.5 µM (active)
outcome [6]: inactive
outcome [8]: inactive
outcome [9]: inactive
outcome [15]: inactive
outcome [11]: inactive
Potency [12]: inactive
outcome [13]: inactive

O=C(CCNNC(=O)c1ccncc1)NCc1ccccc1
Potency [1]: inactive
Potency [2]: inactive
Potency [3]: inactive
Potency [14]: inactive
Potency [5]: inactive
outcome [6]: inactive
Potency [7]: inactive
outcome [8]: inactive
outcome [9]: inactive
Potency [10]: inactive
outcome [11]: inactive
Potency [12]: inactive
outcome [13]: inactive

Brc1ccc(-c2ccccc2)cc1
Potency [1]: inactive
Potency [2]: 35.5 µM (active)
Potency [3]: inactive
Potency [14]: inactive
Potency [5]: inactive
Potency [7]: inactive
outcome [8]: inactive
Potency [10]: inactive
outcome [11]: inactive
Potency [12]: inactive
outcome [13]: inactive

COc1ccc2c(c1)C(=O)N(CCc1ccc(S(=O)(=O)NC(=O)NC3CCCCC3)cc1)C(=O)C2(C)C
Potency [1]: inactive
Potency [2]: inactive
Potency [3]: inactive
Potency [5]: inactive
outcome [6]: inactive
Potency [7]: inactive
outcome [9]: inactive
outcome [15]: inactive
Potency [10]: inactive
outcome [11]: inactive
Potency [12]: inactive
outcome [13]: inactive

CCCCNC1CC(C)(C)NC(C)(C)C1
Potency [1]: inactive
Potency [2]: inactive
Potency [3]: inactive
outcome [4]: inactive
Potency [5]: inactive
outcome [6]: inactive
Potency [16]: inactive
outcome [17]: inactive
Potency [7]: inactive
outcome [8]: inactive
outcome [9]: inactive
outcome [15]: inactive
Potency [18]: inactive
activity change, positive = activation [19]: 8.08%
outcome [11]: inactive
Potency [12]: inactive
outcome [13]: inactive

C=C(C)C(=O)OCC(C)(C)COC(=O)C(=C)C
Potency [1]: inactive
Potency [2]: inactive
Potency [3]: inactive
outcome [4]: inactive
Potency [5]: inactive
outcome [6]: inactive
Potency [16]: inactive
outcome [17]: inactive
outcome [8]: inactive
outcome [9]: inactive
outcome [15]: inactive
Potency [10]: inactive
Potency [18]: inactive
activity change, positive = activation [19]: 0.866%
outcome [11]: inactive
Potency [12]: inactive
outcome [13]: inactive

C[C@H](N)[C@H](O)c1cccc(O)c1
Potency [1]: inactive
Potency [2]: inactive
Potency [3]: inactive
Potency [14]: inactive
outcome [6]: inactive
Potency [7]: inactive
outcome [8]: inactive
outcome [9]: inactive
outcome [15]: inactive
Potency [10]: inactive
outcome [11]: inactive
Potency [12]: inactive
outcome [13]: inactive

Nc1ccc(S(=O)(=O)Nc2ccc(Cl)nn2)cc1
Potency [1]: inactive
Potency [2]: inactive
Potency [3]: inactive
Potency [14]: inactive
Potency [5]: inactive
outcome [6]: inactive
Potency [16]: inactive
outcome [17]: inactive
outcome [8]: inactive
outcome [9]: inactive
Potency [10]: inactive
Potency [18]: inactive
activity change, positive = activation [19]: 4.62% [at 42.5 µM]
outcome [11]: inactive
Potency [12]: inactive
outcome [13]: inactive

CC(C)c1ccc2cc(C(C)C)ccc2c1
Potency [1]: inactive
Potency [2]: 15.9 µM (active)
Potency [3]: inactive
Potency [14]: inactive
outcome [6]: inactive
Potency [7]: inactive
outcome [8]: inactive
outcome [9]: inactive
Potency [10]: inactive
outcome [11]: inactive
Potency [12]: inactive
outcome [13]: inactive

Oc1cn2c(n1)Nc1ccc(Cl)c(Cl)c1C2
viability change, negative = cytotoxic [1]: 0.934% [at 19 µM]
activity change, negative = inhibition [2]: 0.455% [at 23.6 µM]
viability change, negative = cytotoxic [3]: -4.95% [at 19 µM]
activity change, negative = cytotoxicity [14]: 5.38% [at 19 µM]
activation [5]: 5.1% [at 19 µM]
viability change, negative = cytotoxic [6]: 5.01% [at 19 µM]
Potency [7]: 0.73 µM (active)
activity change, negative = cytotoxicity [8]: -1.47% [at 15.8 µM]
activation (H2AX phosphorylation) [9]: -0.0397% [at 31.6 µM]
activity change, negative = cytotoxicity [10]: 0.633% [at 31.6 µM]
activity change, negative = cytotoxicity [11]: -0.765% [at 15.8 µM]
activity change, negative = cytotoxic [12]: 9.1% [at 15.8 µM]
cytotoxicity [13]: 0.503% [at 15.8 µM]

CCOc1cc(NC(C)=O)ccc1C(=O)OC
Potency [1]: inactive
Potency [2]: inactive
Potency [3]: inactive
outcome [4]: inactive
Potency [5]: inactive
outcome [6]: inactive
Potency [16]: inactive
outcome [17]: inactive
Potency [7]: inactive
outcome [8]: inactive
outcome [9]: inactive
outcome [15]: inactive
Potency [10]: inactive
Potency [18]: inactive
activity change, positive = activation [19]: -6.13% [at 42.5 µM]
outcome [11]: inactive
Potency [12]: inactive
outcome [13]: inactive

CC(C)C(=O)OCc1cccc(OC(=O)[C@@H]2N3C(=O)[C@@H](NC(=O)Cc4ccccc4)[C@H]3SC2(C)C)c1
Potency [1]: inactive
Potency [2]: inactive
Potency [3]: inactive
Potency [14]: inactive
outcome [6]: inactive
Potency [7]: inactive
outcome [8]: inactive
outcome [9]: inactive
outcome [15]: inactive
Potency [10]: inactive
outcome [11]: inactive
Potency [12]: inactive
outcome [13]: inactive

CCOCCOCCOCC
Potency [1]: inactive
Potency [2]: inactive
Potency [3]: inactive
Potency [14]: inactive
Potency [5]: inactive
outcome [6]: inactive
outcome [8]: inactive
outcome [9]: inactive
outcome [15]: inactive
outcome [11]: inactive
Potency [12]: inactive
outcome [13]: inactive

CC(C)CC(C)CC(C)CC(C)COC(=O)c1ccccc1C(=O)OCC(C)CC(C)CC(C)CC(C)C (stereo not drawn)
Potency [1]: inactive
Potency [2]: inactive
Potency [3]: inactive
Potency [14]: inactive
outcome [6]: inactive
Potency [16]: inactive
outcome [17]: inactive
Potency [7]: inactive
outcome [8]: inactive
outcome [9]: inactive
outcome [15]: inactive
Potency [10]: inactive
Potency [18]: inactive
activity change, positive = activation [19]: -6.15%
outcome [11]: inactive
Potency [12]: inactive
outcome [13]: inactive

Cc1ccsc1/C=C/C1=NCCCN1C
Potency [1]: inactive
Potency [2]: inactive
Potency [3]: inactive
Potency [14]: inactive
Potency [5]: inactive
Potency [16]: inactive
outcome [17]: inactive
Potency [7]: inactive
outcome [8]: inactive
outcome [9]: inactive
Potency [10]: inactive
Potency [18]: inactive
activity change, positive = activation [19]: -1.39% [at 42.5 µM]
outcome [11]: inactive
Potency [12]: inactive
outcome [13]: inactive
